According to ChEMBL document CHEMBL1961873, “Compounds: GSK PKIS; Assays: Nanosyn kinase panel” (2012):

Key:
[1] = target: Protein kinase C gamma type (Homo sapiens) (UniProt P05129); conditions: at 1 µM;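 further: each value is an averaged percent inhibition of the enzyme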
[2] = target: T1, Protein kinase C iota type (Homo sapiens) (UniProt P41743); conditions: at 0.1 µM
T1 sequence (whole entry): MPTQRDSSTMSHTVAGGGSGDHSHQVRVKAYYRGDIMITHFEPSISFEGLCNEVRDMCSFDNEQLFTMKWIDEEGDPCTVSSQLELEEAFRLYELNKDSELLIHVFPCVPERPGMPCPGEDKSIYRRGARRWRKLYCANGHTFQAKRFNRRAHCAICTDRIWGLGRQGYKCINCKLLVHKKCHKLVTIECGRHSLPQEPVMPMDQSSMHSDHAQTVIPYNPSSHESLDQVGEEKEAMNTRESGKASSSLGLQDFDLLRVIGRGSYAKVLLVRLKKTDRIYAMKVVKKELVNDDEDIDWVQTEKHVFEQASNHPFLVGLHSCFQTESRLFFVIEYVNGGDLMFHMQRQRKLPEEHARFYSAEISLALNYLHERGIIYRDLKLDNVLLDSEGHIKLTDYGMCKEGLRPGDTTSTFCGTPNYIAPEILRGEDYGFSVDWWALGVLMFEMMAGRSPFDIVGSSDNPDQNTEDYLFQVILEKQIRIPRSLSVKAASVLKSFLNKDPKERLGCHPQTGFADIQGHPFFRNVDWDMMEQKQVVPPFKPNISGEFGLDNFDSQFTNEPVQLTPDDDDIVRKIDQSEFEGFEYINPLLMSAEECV

[3] = target: T1, Protein kinase C iota type (Homo sapiens); conditions: at 1 µM
[4] = target: Protein kinase C theta type (Homo sapiens) (UniProt Q04759); conditions: at 0.1 µM
[5] = target: Protein kinase C theta type (Homo sapiens) (UniProt Q04759); conditions: at 1 µM
[6] = target: Protein kinase C beta type (Homo sapiens) (UniProt P05771); conditions: at 0.1 µM
[7] = target: Protein kinase C beta type (Homo sapiens) (UniProt P05771); conditions: at 1 µM
[8] = target: T2, Serine/threonine-protein kinase D1 (Homo sapiens) (UniProt Q15139); conditions: at 0.1 µM
T2 sequence (whole entry): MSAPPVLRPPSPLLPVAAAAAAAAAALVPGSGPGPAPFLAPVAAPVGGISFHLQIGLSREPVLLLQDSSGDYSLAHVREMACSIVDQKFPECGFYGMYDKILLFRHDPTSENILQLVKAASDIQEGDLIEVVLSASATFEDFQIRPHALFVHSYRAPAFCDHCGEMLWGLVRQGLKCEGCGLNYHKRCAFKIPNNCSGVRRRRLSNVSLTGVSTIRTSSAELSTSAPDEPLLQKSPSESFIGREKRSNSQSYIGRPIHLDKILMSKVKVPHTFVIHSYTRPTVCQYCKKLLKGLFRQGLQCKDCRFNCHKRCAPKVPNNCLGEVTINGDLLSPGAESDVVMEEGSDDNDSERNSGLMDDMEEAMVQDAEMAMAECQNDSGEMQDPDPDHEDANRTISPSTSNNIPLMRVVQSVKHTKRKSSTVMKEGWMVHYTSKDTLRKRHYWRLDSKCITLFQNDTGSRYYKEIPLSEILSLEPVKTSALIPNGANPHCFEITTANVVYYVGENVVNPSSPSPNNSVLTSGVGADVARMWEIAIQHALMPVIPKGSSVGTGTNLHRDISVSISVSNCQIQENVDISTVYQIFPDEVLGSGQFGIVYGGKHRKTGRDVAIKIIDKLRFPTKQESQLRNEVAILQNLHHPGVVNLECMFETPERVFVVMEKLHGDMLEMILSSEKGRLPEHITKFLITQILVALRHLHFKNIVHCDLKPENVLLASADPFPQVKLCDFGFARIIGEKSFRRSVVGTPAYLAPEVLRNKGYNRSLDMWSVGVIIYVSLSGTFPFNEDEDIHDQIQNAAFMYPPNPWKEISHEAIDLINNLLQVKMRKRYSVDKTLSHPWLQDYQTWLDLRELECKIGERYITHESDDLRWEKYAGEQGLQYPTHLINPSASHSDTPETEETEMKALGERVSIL

[9] = target: T2, Serine/threonine-protein kinase D1 (Homo sapiens); conditions: at 1 µM
[10] = target: T3, Serine/threonine-protein kinase D2 (Homo sapiens) (UniProt Q9BZL6); conditions: at 0.1 µM
T3 sequence (whole entry): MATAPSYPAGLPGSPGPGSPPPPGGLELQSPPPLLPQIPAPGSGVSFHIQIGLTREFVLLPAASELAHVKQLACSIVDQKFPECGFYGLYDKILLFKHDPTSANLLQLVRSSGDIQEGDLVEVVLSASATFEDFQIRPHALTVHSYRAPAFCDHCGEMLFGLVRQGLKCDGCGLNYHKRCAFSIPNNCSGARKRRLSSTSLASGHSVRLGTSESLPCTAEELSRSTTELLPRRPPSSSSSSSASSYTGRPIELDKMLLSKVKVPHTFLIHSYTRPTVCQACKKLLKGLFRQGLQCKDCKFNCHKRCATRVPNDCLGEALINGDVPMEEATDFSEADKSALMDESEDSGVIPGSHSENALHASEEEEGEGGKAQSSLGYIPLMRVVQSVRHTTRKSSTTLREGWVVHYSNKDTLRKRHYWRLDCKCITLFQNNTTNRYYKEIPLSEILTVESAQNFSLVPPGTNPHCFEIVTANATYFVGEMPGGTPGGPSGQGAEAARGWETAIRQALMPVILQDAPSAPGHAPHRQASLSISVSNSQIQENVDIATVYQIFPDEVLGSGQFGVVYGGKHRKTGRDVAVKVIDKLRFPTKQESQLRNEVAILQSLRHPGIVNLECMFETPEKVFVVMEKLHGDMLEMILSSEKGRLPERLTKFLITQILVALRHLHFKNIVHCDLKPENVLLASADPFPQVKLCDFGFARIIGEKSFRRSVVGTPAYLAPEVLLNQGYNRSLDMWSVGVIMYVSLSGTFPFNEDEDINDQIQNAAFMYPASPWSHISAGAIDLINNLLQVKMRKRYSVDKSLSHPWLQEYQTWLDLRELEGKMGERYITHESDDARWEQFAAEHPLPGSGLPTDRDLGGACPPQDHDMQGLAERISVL

[11] = target: T3, Serine/threonine-protein kinase D2 (Homo sapiens); conditions: at 1 µM
[12] = target: T4, Serine/threonine-protein kinase D3 (Homo sapiens) (UniProt O94806); conditions: at 0.1 µM
T4 sequence (whole entry): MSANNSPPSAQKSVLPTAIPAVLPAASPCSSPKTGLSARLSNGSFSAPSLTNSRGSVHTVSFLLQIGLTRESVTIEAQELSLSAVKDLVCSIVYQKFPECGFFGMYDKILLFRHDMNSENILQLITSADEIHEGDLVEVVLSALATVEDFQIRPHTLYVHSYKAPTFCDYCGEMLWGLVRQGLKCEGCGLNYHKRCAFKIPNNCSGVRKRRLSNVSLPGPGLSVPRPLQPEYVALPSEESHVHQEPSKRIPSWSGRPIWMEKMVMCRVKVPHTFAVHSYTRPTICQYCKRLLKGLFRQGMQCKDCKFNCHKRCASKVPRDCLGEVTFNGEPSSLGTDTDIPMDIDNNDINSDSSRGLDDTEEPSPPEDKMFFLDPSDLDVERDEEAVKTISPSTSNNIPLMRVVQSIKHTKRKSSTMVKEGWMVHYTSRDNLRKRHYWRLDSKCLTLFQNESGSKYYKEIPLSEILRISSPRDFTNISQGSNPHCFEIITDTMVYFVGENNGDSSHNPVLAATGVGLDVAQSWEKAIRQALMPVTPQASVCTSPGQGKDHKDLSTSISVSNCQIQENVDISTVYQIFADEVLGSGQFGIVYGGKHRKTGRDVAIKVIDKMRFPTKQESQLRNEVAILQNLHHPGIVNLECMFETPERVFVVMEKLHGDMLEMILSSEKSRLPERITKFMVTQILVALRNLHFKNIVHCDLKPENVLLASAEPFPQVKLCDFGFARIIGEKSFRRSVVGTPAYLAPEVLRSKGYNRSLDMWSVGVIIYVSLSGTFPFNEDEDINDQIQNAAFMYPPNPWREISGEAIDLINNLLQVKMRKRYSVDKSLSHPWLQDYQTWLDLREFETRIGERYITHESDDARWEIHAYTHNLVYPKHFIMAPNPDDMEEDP

[13] = target: T4, Serine/threonine-protein kinase D3 (Homo sapiens); conditions: at 1 µM
[14] = target: T5, cGMP-dependent protein kinase 1 (Homo sapiens) (UniProt Q13976); conditions: at 0.1 µM
T5 sequence (whole entry): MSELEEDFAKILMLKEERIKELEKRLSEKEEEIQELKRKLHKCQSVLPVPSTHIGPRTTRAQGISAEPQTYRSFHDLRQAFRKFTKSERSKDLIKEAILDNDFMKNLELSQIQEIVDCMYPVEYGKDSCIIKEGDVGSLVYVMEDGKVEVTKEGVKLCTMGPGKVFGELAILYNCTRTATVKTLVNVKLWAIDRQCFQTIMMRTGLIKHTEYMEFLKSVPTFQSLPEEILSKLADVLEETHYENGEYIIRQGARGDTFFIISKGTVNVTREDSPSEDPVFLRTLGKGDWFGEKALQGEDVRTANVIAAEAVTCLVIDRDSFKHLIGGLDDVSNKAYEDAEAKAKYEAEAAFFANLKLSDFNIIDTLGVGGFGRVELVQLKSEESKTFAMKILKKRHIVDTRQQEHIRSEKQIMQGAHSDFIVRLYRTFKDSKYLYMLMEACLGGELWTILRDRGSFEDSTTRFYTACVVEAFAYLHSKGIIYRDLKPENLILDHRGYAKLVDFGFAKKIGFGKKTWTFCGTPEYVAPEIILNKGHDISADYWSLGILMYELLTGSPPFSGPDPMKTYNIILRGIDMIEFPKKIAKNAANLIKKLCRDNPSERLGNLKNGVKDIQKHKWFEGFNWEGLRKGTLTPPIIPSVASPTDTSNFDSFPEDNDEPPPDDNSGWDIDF

[15] = target: T5, cGMP-dependent protein kinase 1 (Homo sapiens); conditions: at 1 µM
[16] = target: T6, cGMP-dependent protein kinase 2 (Homo sapiens) (UniProt Q13237); conditions: at 0.1 µM
T6 sequence (whole entry): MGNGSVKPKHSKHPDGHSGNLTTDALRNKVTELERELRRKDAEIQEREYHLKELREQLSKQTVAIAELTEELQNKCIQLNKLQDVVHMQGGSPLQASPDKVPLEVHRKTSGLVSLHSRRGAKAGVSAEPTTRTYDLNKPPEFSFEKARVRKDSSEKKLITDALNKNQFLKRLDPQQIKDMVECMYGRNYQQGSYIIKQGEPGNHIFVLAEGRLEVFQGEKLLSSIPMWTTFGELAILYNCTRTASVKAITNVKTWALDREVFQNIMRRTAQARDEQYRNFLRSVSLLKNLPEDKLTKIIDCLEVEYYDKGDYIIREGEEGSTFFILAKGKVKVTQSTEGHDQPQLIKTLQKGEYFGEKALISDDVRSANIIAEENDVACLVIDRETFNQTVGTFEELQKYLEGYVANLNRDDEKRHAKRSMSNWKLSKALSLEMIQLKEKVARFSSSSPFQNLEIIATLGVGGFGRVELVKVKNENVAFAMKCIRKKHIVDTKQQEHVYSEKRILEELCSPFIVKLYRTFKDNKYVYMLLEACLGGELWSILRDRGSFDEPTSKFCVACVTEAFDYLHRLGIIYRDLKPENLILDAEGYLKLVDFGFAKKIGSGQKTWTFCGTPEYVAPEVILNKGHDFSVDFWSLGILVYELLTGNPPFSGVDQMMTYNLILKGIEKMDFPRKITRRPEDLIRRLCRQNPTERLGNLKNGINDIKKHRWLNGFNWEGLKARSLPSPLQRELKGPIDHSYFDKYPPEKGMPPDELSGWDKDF

[17] = target: T6, cGMP-dependent protein kinase 2 (Homo sapiens); conditions: at 1 µM
[18] = target: T7, cAMP-dependent protein kinase catalytic subunit PRKX (Homo sapiens) (UniProt P51817); conditions: at 0.1 µM
T7 sequence (whole entry): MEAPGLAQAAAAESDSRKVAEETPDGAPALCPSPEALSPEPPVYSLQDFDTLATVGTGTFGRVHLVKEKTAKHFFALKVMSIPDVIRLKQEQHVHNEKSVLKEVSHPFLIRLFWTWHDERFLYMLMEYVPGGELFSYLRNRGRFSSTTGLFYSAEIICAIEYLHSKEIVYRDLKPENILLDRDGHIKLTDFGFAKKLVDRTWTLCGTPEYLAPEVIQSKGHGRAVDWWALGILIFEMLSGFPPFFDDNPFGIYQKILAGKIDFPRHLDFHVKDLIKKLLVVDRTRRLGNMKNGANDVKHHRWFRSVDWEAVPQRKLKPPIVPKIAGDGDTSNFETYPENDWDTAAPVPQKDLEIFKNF

[19] = target: T7, cAMP-dependent protein kinase catalytic subunit PRKX (Homo sapiens); conditions: at 1 µM
[20] = target: Rho-associated protein kinase 1 (Homo sapiens) (UniProt Q13464); conditions: at 0.1 µM;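 further: values are mean percent inhibition of ROCK1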
Sequence of Rho-associated protein kinase 1 (Homo sapiens) (Q13464 2-1354 limits assumed): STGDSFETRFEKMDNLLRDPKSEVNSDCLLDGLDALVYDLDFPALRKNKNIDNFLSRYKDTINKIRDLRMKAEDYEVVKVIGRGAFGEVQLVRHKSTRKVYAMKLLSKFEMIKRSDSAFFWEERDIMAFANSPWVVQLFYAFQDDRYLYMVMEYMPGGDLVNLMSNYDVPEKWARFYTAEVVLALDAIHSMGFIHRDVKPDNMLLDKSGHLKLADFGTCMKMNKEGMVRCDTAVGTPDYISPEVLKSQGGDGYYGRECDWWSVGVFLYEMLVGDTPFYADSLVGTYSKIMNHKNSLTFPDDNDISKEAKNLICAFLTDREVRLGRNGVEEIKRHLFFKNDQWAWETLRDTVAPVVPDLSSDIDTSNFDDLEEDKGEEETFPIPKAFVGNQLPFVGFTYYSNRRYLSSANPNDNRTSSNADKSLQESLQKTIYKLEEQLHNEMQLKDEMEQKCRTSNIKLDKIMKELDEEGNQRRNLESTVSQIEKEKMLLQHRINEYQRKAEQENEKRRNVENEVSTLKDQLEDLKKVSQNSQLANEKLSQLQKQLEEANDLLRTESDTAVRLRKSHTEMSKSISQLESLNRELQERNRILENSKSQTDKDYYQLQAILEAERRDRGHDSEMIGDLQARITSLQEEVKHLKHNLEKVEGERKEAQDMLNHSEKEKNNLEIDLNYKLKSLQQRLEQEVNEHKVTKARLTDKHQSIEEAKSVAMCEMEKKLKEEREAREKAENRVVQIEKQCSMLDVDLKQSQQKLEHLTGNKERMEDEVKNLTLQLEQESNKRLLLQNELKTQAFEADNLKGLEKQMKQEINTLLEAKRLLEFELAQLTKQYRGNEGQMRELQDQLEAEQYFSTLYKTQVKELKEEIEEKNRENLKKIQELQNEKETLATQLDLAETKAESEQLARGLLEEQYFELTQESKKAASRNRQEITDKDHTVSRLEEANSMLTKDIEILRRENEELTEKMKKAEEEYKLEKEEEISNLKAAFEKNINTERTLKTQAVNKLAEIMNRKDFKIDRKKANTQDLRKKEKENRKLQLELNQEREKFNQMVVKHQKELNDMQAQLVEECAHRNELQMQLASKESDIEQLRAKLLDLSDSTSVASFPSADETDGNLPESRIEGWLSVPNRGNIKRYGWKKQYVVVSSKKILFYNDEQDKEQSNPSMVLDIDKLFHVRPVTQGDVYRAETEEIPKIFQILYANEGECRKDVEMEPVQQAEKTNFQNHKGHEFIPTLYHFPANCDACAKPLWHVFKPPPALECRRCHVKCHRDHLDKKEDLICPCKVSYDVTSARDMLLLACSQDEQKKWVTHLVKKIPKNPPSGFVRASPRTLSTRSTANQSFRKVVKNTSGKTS

Sequence of Protein kinase C beta type (Homo sapiens) (P05771 2-671 limits assumed): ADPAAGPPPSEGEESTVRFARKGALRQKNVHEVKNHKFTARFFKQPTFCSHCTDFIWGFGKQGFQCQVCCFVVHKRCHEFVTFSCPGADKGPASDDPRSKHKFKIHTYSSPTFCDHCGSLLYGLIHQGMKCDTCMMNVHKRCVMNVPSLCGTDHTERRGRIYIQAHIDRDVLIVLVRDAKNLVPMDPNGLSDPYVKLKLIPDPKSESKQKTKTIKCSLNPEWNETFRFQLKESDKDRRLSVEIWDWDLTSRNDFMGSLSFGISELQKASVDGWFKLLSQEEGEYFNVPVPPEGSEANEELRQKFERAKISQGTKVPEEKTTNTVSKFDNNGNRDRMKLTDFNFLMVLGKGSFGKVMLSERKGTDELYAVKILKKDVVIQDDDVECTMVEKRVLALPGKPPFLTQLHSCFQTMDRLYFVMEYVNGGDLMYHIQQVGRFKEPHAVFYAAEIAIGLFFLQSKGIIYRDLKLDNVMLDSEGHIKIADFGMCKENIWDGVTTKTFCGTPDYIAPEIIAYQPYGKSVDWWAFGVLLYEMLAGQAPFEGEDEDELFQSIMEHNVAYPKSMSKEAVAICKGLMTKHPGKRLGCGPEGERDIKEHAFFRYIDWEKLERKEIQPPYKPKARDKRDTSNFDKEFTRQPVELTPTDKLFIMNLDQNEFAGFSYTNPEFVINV
Sequence of Protein kinase C theta type (Homo sapiens) (Q04759 whole entry, looked up): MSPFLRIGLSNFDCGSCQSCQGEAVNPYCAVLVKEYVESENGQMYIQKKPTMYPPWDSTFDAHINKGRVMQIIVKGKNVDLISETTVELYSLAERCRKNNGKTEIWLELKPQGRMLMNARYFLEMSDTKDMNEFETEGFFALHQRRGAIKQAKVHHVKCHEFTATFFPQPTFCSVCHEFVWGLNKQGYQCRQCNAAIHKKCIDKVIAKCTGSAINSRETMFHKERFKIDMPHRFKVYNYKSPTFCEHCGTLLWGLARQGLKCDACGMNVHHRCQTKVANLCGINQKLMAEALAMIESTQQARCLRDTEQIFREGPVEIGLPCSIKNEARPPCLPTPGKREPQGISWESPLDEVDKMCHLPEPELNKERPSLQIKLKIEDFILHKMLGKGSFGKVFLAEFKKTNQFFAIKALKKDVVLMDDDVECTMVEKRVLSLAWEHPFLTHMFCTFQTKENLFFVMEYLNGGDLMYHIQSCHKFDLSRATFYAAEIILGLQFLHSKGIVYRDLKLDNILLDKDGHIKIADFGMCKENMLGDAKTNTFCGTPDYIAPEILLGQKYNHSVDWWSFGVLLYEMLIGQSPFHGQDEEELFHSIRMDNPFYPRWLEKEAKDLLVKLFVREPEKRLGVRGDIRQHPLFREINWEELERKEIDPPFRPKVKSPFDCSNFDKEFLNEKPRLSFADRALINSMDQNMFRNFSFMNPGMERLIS

SMILES | inhibition [1] [%] | inhibition [2] [%] | inhibition [3] [%] | inhibition [4] [%] | inhibition [5] [%] | inhibition [6] [%] | inhibition [7] [%] | inhibition [8] [%] | inhibition [9] [%] | inhibition [10] [%] | inhibition [11] [%] | inhibition [12] [%] | inhibition [13] [%] | inhibition [14] [%] | inhibition [15] [%] | inhibition [16] [%] | inhibition [17] [%] | inhibition [18] [%] | inhibition [19] [%] | inhibition [20] [%]
NS(=O)(=O)c1ccc(N/N=C2\C(=O)Nc3cccc(CCc4ccncc4)c32)cc1 | -0.16 | 0.18 | 1.06 | 0.33 | -0.34 | -0.03 | 0.05 | 1.18 | 1.94 | 0.05 | 0.82 | 0.3 | 0.91 | 0.22 | -0.46 | -0.44 | -0.5 | 0.12 | 0.09 | 0.65
NC(=O)c1ccc2c(-c3ccnc(NCCCO)n3)c(-c3ccc(F)cc3)nn2c1 | 7.09 | 1.98 | 3.92 | 2.7 | 2.63 | 4.8 | 24.3 | 6.13 | 25.5 | 7.41 | 32.7 | 7.38 | 28.4 | 3.77 | 5.16 | 1.84 | 3.89 | 1.77 | 1.05 | 1.85
COc1cccc(Nc2nccc(-c3cnn4ncccc34)n2)c1 | 9.31 | -1.42 | -1.07 | 0.2 | 4.75 | 0.37 | 7.43 | 4.01 | 38.2 | 2.78 | 37.4 | 4.36 | 41.4 | 5.54 | 37.6 | 1.94 | 14.5 | -0.56 | -0.01 | -0.95
